We go through 36 molecules from ChEMBL document CHEMBL3433997, “St. Jude Leishmania screening dataset” (2016).

One may read the inhibition as the change of the read-out against control, counted positive when it falls.

Common to all, as to format: functional
Assay [1] has as its target Solute carrier family 2, facilitated glucose transporter member 1 (Homo sapiens) (UniProt P11166). Put plainly: ST_JUDE_LEISH: Cytotoxicity at 2uM final concentration against transgenic Leishmania Mexicana promastigotes LmGLUT1 that are glucose transport deficient and complemented with the human glucose transporter GLUT1. Activity is measured by DNA content using SYBR green in vitro.

Assay [2] deals with Hexose transporter 1 (Plasmodium falciparum) (UniProt O97467). The assay can be described thus: ST_JUDE_LEISH: Cytotoxicity at 2uM final concentration against transgenic Leishmania Mexicana promastigotes LmPfHT that are glucose transport deficient and complemented with the Plasmodium falciparum hexose transporter. Activity is measured by DNA content using SYBR green in vitro.

Assay [3] deals with Glucose transporter (Leishmania mexicana) (UniProt O61059). The assay can be described thus: ST_JUDE_LEISH: Cytotoxicity at 2uM final concentration against transgenic Leishmania Mexicana promastigotes LmGT2 that are glucose transport deficient and complemented with the L. Mexicana glucose transporter 2. Activity is measured by DNA content using SYBR green in vitro.

Sequence of Solute carrier family 2, facilitated glucose transporter member 1 (Homo sapiens) (P11166 whole entry): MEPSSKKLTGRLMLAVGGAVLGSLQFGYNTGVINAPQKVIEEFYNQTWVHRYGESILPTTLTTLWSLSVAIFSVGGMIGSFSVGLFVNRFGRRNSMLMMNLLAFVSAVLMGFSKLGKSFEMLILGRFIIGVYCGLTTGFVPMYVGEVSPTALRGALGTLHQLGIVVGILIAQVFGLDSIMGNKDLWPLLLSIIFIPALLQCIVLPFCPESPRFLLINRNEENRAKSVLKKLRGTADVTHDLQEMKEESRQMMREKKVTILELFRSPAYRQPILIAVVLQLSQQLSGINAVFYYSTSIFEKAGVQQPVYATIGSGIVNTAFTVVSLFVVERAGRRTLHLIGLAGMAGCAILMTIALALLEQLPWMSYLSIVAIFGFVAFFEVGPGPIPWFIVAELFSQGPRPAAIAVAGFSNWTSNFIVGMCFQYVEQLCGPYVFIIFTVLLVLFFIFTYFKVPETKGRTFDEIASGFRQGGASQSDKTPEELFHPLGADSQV

In the case of `c1ccc2sc(Sc3ncnc4sccc34)nc2c1`, the figures for the inhibition in assay [1], in assay [2] and in assay [3] were 2.07%, -1.08% and 0.27%, respectively.

Turning to `O=C(Nc1ccccc1Cc1ccccc1)c1ccccc1[N+](=O)[O-]`, the inhibition in assay [1] is -1.08%; in assay [2], -2.27%; in assay [3] it was -2.02%.

As to `O=C(Nc1ccc(-c2ccc(-c3nc4cc(C(F)(F)F)ccc4[nH]3)s2)cc1)c1c[nH]cn1`, the values for the inhibition in assay [1], in assay [2] and in assay [3] were 3.09%, 7.24% and 8.27%, respectively.

Consider `COc1ccc2cc(C(=O)NC3CCC(CCN4CCc5cc(C#N)ccc5C4)CC3)[nH]c2c1` (stereo not drawn), for which the inhibition in assay [1] worked out at 3.48%; in assay [2] it was 0.58%; in assay [3], 3.6%.

Take `CCCc1cc(Cc2cnc(N)nc2N)cc(CCC)c1O`: the values for the inhibition in assay [1], in assay [2] and in assay [3] were 2.06%, 1.83% and 1.49%, respectively.

With `COc1ccc(NC(=O)/C=C/c2ccc(Cl)c(Cl)c2)cc1N1CCN(C)CC1`, the inhibition is 9.73% in assay [1], 4.85% in assay [2] and 6.48% in assay [3].

As to `CC(CN1CCN(CC(c2ccc(F)cc2)N2CCN(C)CC2)CC1)C(=O)c1ccc(O)cc1` (stereo not drawn), the inhibition in assay [1] was 2.71%; in assay [2], 2.35%; in assay [3] it was 2.04%.

As for `CCOc1cc(C(=O)NC2CCN(Cc3ccccc3)C2)ccc1-c1nc2cc(Cl)ccc2[nH]1` (stereo not drawn), the values for the inhibition in assay [1], in assay [2] and in assay [3] were 6.92%, 3.47% and 6.92%, respectively.

For `CCc1ccc(C2CCN(CCCCNC(=O)c3ccc(-c4ccc(Cl)cc4)cc3)CC2)c(O)c1`, the inhibition came out at 0.23% in assay [1], 2.44% in assay [2] and 2.8% in assay [3].

Take `COc1cc2nc(NCCc3ccccc3)nc(NCCCc3ccccc3)c2cc1OC`: the inhibition is 6.89% in assay [1], 10.1% in assay [2] and 2.36% in assay [3].

With `O=C1c2ccccc2CN1CCCN1CCC(Oc2ccc(F)cc2)CC1`, the inhibition in assay [1] was -2.87%; in assay [2], -2.18%; in assay [3], -3.86%.

Take `N#Cc1cc(C(=O)c2cc(Br)ccc2O)cn(-c2cc(Cl)cc(Cl)c2)c1=O`: the inhibition is -3.11% in assay [1], 0.39% in assay [2] and -3.61% in assay [3].

Consider `CCCc1cc(N2CCC(N3CCCC3)CC2)nc(Nc2ccc(Cl)cc2)n1`, for which the inhibition in assay [1] is -1.71%; in assay [2], 2.3%; in assay [3], 0.85%.

Regarding `O=c1[nH]ccc2nc(N[C@@H]3CCNC3)nc(Nc3cccc(S(=O)(=O)N4CCOCC4)c3)c12`, the inhibition in assay [1] worked out at 2.94%; in assay [2], 3.93%; in assay [3], 0.85%.

With `c1ccc(CN2CCC(NCc3ccccc3-c3cccc(CNC4CCCC4)c3)CC2)cc1`, the inhibition in assay [1] is 6.21%; in assay [2], 2.62%; in assay [3], 7.14%.

On to `CNC(=O)Cc1ccc(C(=O)Nc2cccc(-c3cccc(-c4nc5cccc(C)c5[nH]4)c3)c2)cc1`, for which the inhibition is -2.05% in assay [1], -0.87% in assay [2] and -1.69% in assay [3].

For `O=C(/C=C/c1ccc(Cl)c(Cl)c1)NCCCCCN1CCC(NC(=O)c2ccc([N+](=O)[O-])cc2)CC1`, the inhibition in assay [1] was found to be 12.2%; in assay [2], 9.99%; in assay [3], 9.31%.

As for `Cc1cccc2nc(-c3ccc(-c4ccc(CN5CCN(c6cnccn6)CC5)cc4)s3)[nH]c12`, the inhibition amounted to 11.9% in assay [1], 9.41% in assay [2] and 9.78% in assay [3].

On to `O=C(NC12CC3CC(CC(C3)C1)C2)C(=O)c1c[nH]c2ccccc12`, for which the inhibition in assay [1] came out at 3.4%; in assay [2], 3.09%; in assay [3] it was 1.4%.

Regarding `CN(c1ccc(NC(=O)c2ccc(F)cc2)cc1)C1CCN(Cc2cccc(F)c2)C1` (stereo not drawn), the inhibition was 1.66% in assay [1], -0.15% in assay [2] and 3.04% in assay [3].

Take `c1cncc(Oc2ccc(Nc3ccnc4cc(-c5cccc(CN6CCCCC6)c5)ccc34)cc2)c1`: the inhibition in assay [1] worked out at 3.68%; in assay [2] it was 2.51%; in assay [3], 2.68%.

Regarding `Cc1nc2nc(N)nc(N)c2c(C)c1Cc1cccs1`, the figures for the inhibition in assay [1], in assay [2] and in assay [3] were 1.85%, 1.16% and 2.44%, respectively.

For the molecule `CCc1ccc(C2CCN(CCCCNC(=O)c3ccc(NC(=O)c4ccc(Cl)cc4)cc3)CC2)c(OCC(=O)OC)c1`, the inhibition in assay [1] was -0.04%; in assay [2], 1.79%; in assay [3], 1.25%.

On to `O=C(/C=C/c1ccc(Cl)c(Cl)c1)N1CCC(CCN2CCC(c3c[nH]c4cnccc34)CC2)CC1`, for which the inhibition stood at 16% in assay [1], 11.9% in assay [2] and 5.81% in assay [3].

For `CC(C)NCc1cccc(-c2cccc(NC(=O)c3cccc(C#N)c3)c2)c1`, the figures for the inhibition in assay [1], in assay [2] and in assay [3] were 5.22%, 4.93% and 5.23%, respectively.

With `Cc1ccc(-n2c(Cc3cccc4ccccc34)nnc2SCCC#N)c(C)c1`, the inhibition in assay [1] turned out to be 5.99%; in assay [2], 5.29%; in assay [3] it was 8.9%.

As for `CC(Cc1ccc(C(=O)N2CCN(C(=O)c3ccc(CC(C)NCCc4cccc(Cl)c4)cc3)CC2)cc1)NCCc1cccc(Cl)c1` (stereo not drawn), the results for the inhibition in assay [1], in assay [2] and in assay [3] were 6.51%, 3.6% and 5.54%, respectively.

Turning to `O=C(NCc1cccc(F)c1)Nc1ccc(-c2cccc(-c3nc4cc(F)ccc4[nH]3)c2)cc1`, the inhibition was 1.98% in assay [1], 1.08% in assay [2] and 6.08% in assay [3].

Regarding `COCCNC(=O)C(CNC(=O)c1ccc2c(c1)OCO2)NC(=O)c1ccc(-c2ccccc2)cc1` (stereo not drawn), the inhibition turned out to be 3.8% in assay [1], 0.37% in assay [2] and 0.64% in assay [3].

For the molecule `COc1ccc(CCNCC(O)COc2nccc3c(S(=O)(=O)N4CCCNCC4)cccc23)cc1OC` (stereo not drawn), the results for the inhibition in assay [1], in assay [2] and in assay [3] were -1.57%, -1.2% and -2.89%, respectively.

On to `COC(=O)c1cccc(NC(=O)NC2CCN(c3ccnc(NCc4ccc(F)cc4)n3)CC2)c1`, for which the inhibition in assay [1] was -2.83%; in assay [2] it was -2.8%; in assay [3] it was -0.54%.

Turning to `COc1ccccc1C(=O)Nc1ccc(Nc2nc(C)cc(N(C)C)n2)cc1`, the values for the inhibition in assay [1], in assay [2] and in assay [3] were 7.13%, 18.3% and 5.83%, respectively.

Turning to `c1ccn2c(-c3ncnc(NCc4ccc5c(c4)CCO5)n3)cnc2c1`, the inhibition in assay [1] came to 1%; in assay [2], 1.45%; in assay [3], 0.24%.

Regarding `O=C(NC1CCN(Cc2ccc(F)cc2)CC1)c1ccc(-c2cccc(C(F)(F)F)c2)s1`, the inhibition in assay [1] was found to be 9.61%; in assay [2], 9.88%; in assay [3] it was 1.44%.

For the molecule `CCCCOc1cc2c(cc1OCC)C(C=Cc1ccc(Cl)cc1Cl)=NCC2`, the inhibition is 15.5% in assay [1], 27.9% in assay [2] and 10.2% in assay [3].

Take `COc1ccc(CCN(C)CCCN2CCC(NC(=O)c3cccc4c(=O)c5ccccc5sc34)CC2)cc1OC`: the results for the inhibition in assay [1], in assay [2] and in assay [3] were 2.6%, 1.86% and 5.63%, respectively.
